Records with an inconclusive call do not appear. Active and inactive are the calls of the source. Calls follow the shape of the dose curve; as a rule, active = well fitted activation curve with a large enough effect; inconclusive = small, poorly fitted or top-dose-only effect; inactive = no such curve, though single readings can be large or run the other way.
Assay: qHTS Assay for NPC1 Promoter Activators: Hit Validation Using Firefly Luciferase Read-Out for Rab9
Settings: Huh7 Rab9 promoter firefly luciferase reporter, 24 h; series mostly up to 46.1 µM; activation: at the top concentration
Text: Niemann Pick Type C (NPC) is a rare neurodegenerative lipidosis that is characterized by lipid storage in the endosomal/lysosomal system. Treatment modalities for this devastating disease are currently non-existent due to the severe obstacles associated with accessing the central nervous system with proteins or genes. The majority of mutations causing NPC disease are missense mutations that are distributed throughout the length of the NPC1 protein, with the most prevalent being the I1061T allele. Although NPC1 mutant proteins may be functional, they are typically trapped in the ER due to misfolding. […] We have developed and optimized a cell based renilla luciferase reporter assay in 1536 well format for the identification of up-regulators of the mutant Rab9 promoter. This assay presents data on the validation of hits from the primary screen, which used a firefly luciferase read-out. NIH Chemical Genomics Center [NCGC] NIH Molecular Libraries Probe Production centers Network [MLPCN] MLPCN Grant: MH089375 Assay Submitter (PI): Yiannis A. Ioannou
Huh7 cells stably expressing NPC promoter-luciferase will be seeded at 1,500 cells/well in 5 uL in 1,536-well white opaque plates with 23 nL/well of compound in DMSO solution. The assay plates will be incubated at 37 deg C for 24 hours, after which 3 uL/well BriteLite plus luciferase detection reagent mixture (Perkin Elmer) will be added. Luminescence signal will be measured in a ViewLux plate reader (Perkin Elmer) after a 10 minute incubation at the room temperature.

SMILES | Potency | activation
O=C(CSc1nnc(-c2ccccc2)o1)Nc1ccccc1F | 112 nM (active) | 
CCc1cc2c(N=Nc3c(O)[nH]c4ccccc34)ncnc2s1 |  | 21.6% (inactive)
Cc1ccc(NC(=O)COC(=O)C2C3CC4OC(=O)C2C4C3)cc1Cl (stereo not drawn) |  | 26.1% (inactive)
Cc1ccc(NC(=O)NC(=O)c2ccccc2)cc1F | 445 nM (active) | 
COc1ccc([N+](=O)[O-])cc1COc1ccc2c(-c3ccccc3)cc(=O)oc2c1 |  | 12.7% (inactive)
N#CC/C(N)=N/NC(=O)CCCNc1ncc(C(F)(F)F)cc1Cl | 19900 nM (active) | 
COc1ccc(-c2csc(N(CCCN(C)C)C(=O)c3ccccc3C)n2)cc1 |  | -38% (inactive)
CCOC(=O)c1ccc(NC(=O)Oc2cc(C)c(Cl)cc2C(C)C)cc1 |  | 12.2% (inactive)
O=C(CSc1nccn1Cc1ccco1)Nc1ccccc1F |  | 25.6% (inactive)
CC(C)CC(=O)N1CCN(c2ccc(NC(=O)c3ccco3)cc2)CC1 |  | 19.6% (inactive)
CC1CCCN(S(=O)(=O)c2ccc(C(=O)Nc3nnc(-c4ccncc4)o3)cc2)C1 (stereo not drawn) |  | -34.8% (inactive)
Cc1cccc(N2CCN(C(=S)c3ccccc3)CC2)c1 |  | 24.4% (inactive)
O=C(NC(=S)Nc1ccc(CN2CCCCC2)cc1)c1cc2ccccc2o1 |  | 16.3% (inactive)

Source: PubChem BioAssay AID720525 (National Center for Advancing Translational Sciences (NCATS), 2013)
